From PubChem BioAssay (NCATS)
Results filed as inconclusive are left out. Values without a mark were called inactive. Active and inactive are the calls of the source. Calls come from the whole dose curve; as a rule, active = well fitted cell-killing curve with a large enough effect; inconclusive = small, poorly fitted or top-dose-only effect, or effect the other way; inactive = no such curve, though single readings can be large or run the other way.

Experiment: Viability qHTS for spleen associated tyrosine kinase inhibitor (SYKi) naive MV4-11 cells (AID 1963823); note: nearly all actives have a fitted effect of over 40% in size
Conditions: MV4-11 AML viability, CellTiter-Glo luminescence, 72 h; series mostly up to 45 µM; viability (% of control): at the top concentration
How it was run: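 In this viability screen, compounds acted on SYK inhibitor naive MV4-11 cells for three days (72 hr, 37 C). Remaining viable cells were measured by CellTiter-Glo luminescence following a 10 min room-temperature development.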
Potency is the fitted concentration of half-maximal effect.

| SMILES | viability (% of control) | Potency |
| --- | --- | --- |
| COC(=O)C1=CO[C@@H](O[C@@H]2O[C@H](CO)[C@@H](O)[C@H](O)[C@H]2O)[C@@H]2[C@@H](CO)[C@@H](O)C(O)[C@H]12 (stereo partly drawn) | 87.7% [at 17.3 µM] | – |
| CC(=O)OC(CSC1CCC(=O)OC(C)CCC(=O)C1)C(=O)O (stereo not drawn) | 72% | – |
| NS(=O)(=O)c1ccc(S(=O)(=O)Nc2cccc3c(Cl)c[nH]c23)cc1 | – | 235 nM (active) |
| Cc1ccc(C(=O)N(CCCN)C(c2oc3cc(Cl)ccc3c(=O)c2Cc2ccccc2)C(C)C)cc1 (stereo not drawn) | 1.6% | – |
| COc1cc(/C=C/C(=O)OC2CC(C)=C(C(=O)O)/C2=C/CO[C@@H]2O[C@H](CO)[C@@H](O)[C@H](O)[C@H]2O)ccc1O (stereo partly drawn) | 84.5% [at 17.3 µM] | – |
| C=C1CC[C@@H]2[C@](C)(CO[C@@H]3O[C@H](CO)[C@@H](O)[C@H](O)[C@H]3O)[C@H](O)CC[C@@]2(C)[C@@H]1C/C=C1/C(=O)OC[C@H]1O | 59% [at 17.3 µM] | – |
| Cc1ncc([N+](=O)[O-])n1CC(O)CN1CCOCC1 (stereo not drawn) | 86.3% | – |
| CCC(CC)n1ccc2c(C(=O)NCc3c(C)cc(C)[nH]c3=O)cc(C#N)cc21 | 88.2% | – |
| CC(=O)OC1CC(C)(C(=O)O)CC2C3=CC(=O)C4C5(C)CCC(OC6OC(C(=O)O)C(O)C(O)C6OC6OC(C(=O)O)C(O)C(O)C6O)C(C)(C)C5CCC4(C)C3(C)CCC12C (stereo not drawn) | 70.5% [at 9.25 µM] | – |
| CC(/C=C/C1(O)C(C)CC(O)CC1(C)C)OC1OC(CO)C(O)C(O)C1O (stereo not drawn) | 90.9% | – |
| C[C@@H]1O[C@@H](O[C@H]2[C@H](O)[C@@H](O)[C@H](O[C@H]3[C@H](O[C@H]4CC[C@@]5(C)C(=CC[C@@H]6C5CC[C@]5(C)[C@@H]7[C@H](C[C@@H]65)O[C@]5(CC[C@@](C)(CO[C@@H]6O[C@H](CO)[C@@H](O)[C@H](O)[C@H]6O)O5)[C@H]7C)C4)O[C@H](CO)[C@@H](O)[C@@H]3O)O[C@@H]2CO)[C@H](O)[C@H](O)[C@H]1O (stereo partly drawn) | – | 618 nM (active) |
| CC1CC=C2C1CC1(O)C(=O)CC2(C)C1(C)CO (stereo not drawn) | 70.9% | – |
| CCCC(=O)O[C@@H]1[C@@H]2[C@@H](OC(C)=O)[C@]3(C)C(=O)[C@H]4[C@@H](OC(C)=O)C(C)(C)C[C@H]4[C@]3(C)C(=O)[C@@]2(OC(C)=O)C[C@@H]1C | 68.3% [at 17.3 µM] | – |
| COc1cc(C2Oc3c(O)cc(CCCO)cc3C2CO)ccc1O[C@H]1O[C@H](C)[C@@H](O)[C@H](O)[C@@H]1O (stereo partly drawn) | 90.3% [at 17.3 µM] | – |
| CC1=C2CC(=O)C(C)CC/C=C(\C)CC2(O)OC1=O (stereo not drawn) | 71.9% | – |
| C=C(C)[C@@H]1CC[C@]2(C(=O)O)CC[C@]3(C)C(CCC4[C@]5(C)C(CC[C@]43C)C(C)(C)[C@@H](O)[C@@H]5C(=O)O)C12 (stereo partly drawn) | 85.4% [at 17.3 µM] | – |
| COc1cc(C[C@@]2(O)CO[C@@H](c3ccc(O[C@@H]4O[C@H](CO)[C@@H](O)[C@H](O)[C@H]4O)c(OC)c3)[C@H]2CO)ccc1O | 80.4% [at 17.3 µM] | – |
| CCCCNc1ccc(C(=O)OCCOCCOCCOCCOCCOCCOCCOCCOCCOC)cc1 | – | 10600 nM (active) |
| COC(=O)C1=CO[C@@H](O[C@@H]2O[C@H](COC(=O)/C=C/c3cc(OC)c(O)c(OC)c3)[C@@H](O)[C@H](O)[C@H]2O)[C@@H]2C(CO)=CC[C@H]12 | 77.3% [at 17.3 µM] | – |
| O=C(Nc1ccc(Cl)cc1)C1CCCN(C(=O)c2cccc(-c3ccco3)c2)C1 (stereo not drawn) | – | 8200 nM (active) |
| CC[C@@H](N)CNc1ccnc(-c2cc(-c3cnn(C)c3)ccc2O)n1 | – | 920 nM (active) |
| C=C(C(=O)O)[C@H]1C[C@]2(C)C(=O)CC[C@]23O[C@H]1C[C@@H]3C | 62.8% | – |
| CCC(C)C(C(=O)O)N1Cc2c(OCC=C(C)C)c(C)c(OC)c(C(=O)O)c2C1=O (stereo not drawn) | 88.6% [at 17.3 µM] | – |
| CC1(C)CC[C@]2(C(=O)O[C@@H]3O[C@H](CO[C@@H]4O[C@H](CO)[C@@H](O)[C@H](O)[C@H]4O[C@@H]4O[C@H](CO)[C@@H](O)[C@H](O)[C@H]4O)[C@@H](O)[C@H](O[C@@H]4O[C@H](CO)[C@@H](O)[C@H](O)[C@H]4O)[C@H]3O)CC[C@]3(C)C(=CCC4[C@@]5(C)CC[C@@H](O)[C@@](C)(C(=O)O[C@@H]6O[C@H](CO)[C@@H](O)[C@H](O)[C@H]6O)C5CC[C@]43C)[C@@H]2C1 (stereo partly drawn) | 73.4% [at 9.25 µM] | – |
| CN1C2CCC1CC(OC(=O)[C@H](CO)c1ccccc1)C2 (stereo partly drawn) | – | 651 nM (active) |
| Nc1nc2c(cnn2CCCc2ccc(O)cc2)c2nc(-c3ccco3)nn12 | 73.2% | – |
| Cc1c(C(=O)Nc2ccc(N3CCC(N4CCOCC4)CC3)c(C#N)c2)cnn1-c1ccc(Cl)cc1 | – | 116 nM (active) |
| CC1(C)CCCC2(C)c3c4c(c(=O)oc(=O)c3=CCC12)=CCC1C(C)(C)CCCC41C (stereo not drawn) | 60.2% [at 17.3 µM] | – |
